Screening data deposited in PubChem BioAssay by National Center for Advancing Translational Sciences (NCATS).
HepG2 viability: qHTS for Inhibitors of TGF-b: Cytotox Counterscreen; AID 588856, 2011; HepG2 CAGA-GFP viability, ATP luminescence, 18 h; hit rate 0.76% among 410,000; Potency, µM (series often up to 46.1 µM), for the others: at the highest dose activity change, negative = cytotoxicity, usual class: cytotoxic; also: potency is read from the fitted curve at half-maximal effect
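CellTiter-Glo luminescence gave cytotoxicity after 18 hours at 37 degrees C. The cells were HepG2 CAGA-GFP in 1% FBS DMEM, stimulated with 500 pg/mL TGF-beta after compound addition. %Activity was normalised to no-cell wells (complete cell-killing) and DMSO (no toxicity), and curves were fitted and classified.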
DT40 TDP1 CPT: qHTS for Inhibitors of human tyrosyl-DNA phosphodiesterase 1 (TDP1): qHTS in cells in presence of CPT | AID 686979, 2013 | Potency, µM (doses to about 46.2 µM), without a hit: at the top dose activity change, negative = growth inhibition, hits mostly inhibitors | chicken DT40 Tdp1-/-;hTDP1 cells + 20 nM CPT, ATP luminescence, 48 h | hit rate 12% among 420,000; also: potency is read from the fitted curve at half-maximal effect; % is scaled to controls: 0 for no effect and ±100 for the full control effect; nearly all actives have a fitted effect of over 55% in size
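Cell growth measured by CellTiter-Glo luminescence after a minimum 48 h, 37 C compound exposure with 20 nM CPT in Tdp1-knockout DT40 cells stably expressing hTDP1, seeded 400/well; qHTS titration format.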
IL1B secr inh: qHTS for Inhibitors of Inflammasome Signaling: IL-1-beta AlphaLISA Primary Screen. THP-1 LPS/ATP IL-1B secretion, AlphaLISA, 16 h; active compounds read low. hit rate 4.7% among 360,000. activity change, % at 57.5 µM; in the data active = activity change below about -50%; inconclusive = mostly about -30% to -49%; also: % is scaled to controls: 0 for no effect and ±100 for the full control effect
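THP-1 cells pretreated 1 hr with compounds (up to 57.5 uM final), then stimulated with LPS (250 ng/mL final) plus ATP (1.25 mM final); secreted IL-1B measured by AlphaLISA after 16 hr, decreased signal indicating inhibition.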
TGFb SMAD3 inh: qHTS for Inhibitors of TGF-b; Potency, µM (doses to about 46.1 µM), for inactives: at the top dose activity, negative = inhibition, usual class: inhibitors; hit rate 1.2% among 410,000; HepG2 CAGA-GFP TGF-b/SMAD3 reporter, GFP fluorescence, 18 h; TGF-beta stimulated, 500 pg/mL final; also: potency is read from the fitted curve at half-maximal effect; % is scaled to controls: 0 for no effect and ±100 for the full control effect; nearly all actives have a fitted effect of over 65% in size
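Smad-responsive CAGA-GFP expression was quantified in HEPG2 cells exposed to compounds and 500 pg/mL final TGF-beta for 18 h at 37 degrees C; unstimulated wells defined full inhibition.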
S-ASM inh: Inhibitors of Secretory Acid Sphingomyelinase (S-ASM): qHTS; hit rate 0.006% among 340,000; AID 504937, 2011; Sphingomyelin phosphodiesterase (Homo sapiens), P17405; Potency, µM (titrated, usually from 57.5 µM), for inactives: at the top dose activity change, negative = inhibition, usual class: inhibitors; placental ASM, HMU-PC fluorogenic substrate, 60 min; also: potency is read from the fitted curve at half-maximal effect
Target sequence (P17405 47-631 limits assumed): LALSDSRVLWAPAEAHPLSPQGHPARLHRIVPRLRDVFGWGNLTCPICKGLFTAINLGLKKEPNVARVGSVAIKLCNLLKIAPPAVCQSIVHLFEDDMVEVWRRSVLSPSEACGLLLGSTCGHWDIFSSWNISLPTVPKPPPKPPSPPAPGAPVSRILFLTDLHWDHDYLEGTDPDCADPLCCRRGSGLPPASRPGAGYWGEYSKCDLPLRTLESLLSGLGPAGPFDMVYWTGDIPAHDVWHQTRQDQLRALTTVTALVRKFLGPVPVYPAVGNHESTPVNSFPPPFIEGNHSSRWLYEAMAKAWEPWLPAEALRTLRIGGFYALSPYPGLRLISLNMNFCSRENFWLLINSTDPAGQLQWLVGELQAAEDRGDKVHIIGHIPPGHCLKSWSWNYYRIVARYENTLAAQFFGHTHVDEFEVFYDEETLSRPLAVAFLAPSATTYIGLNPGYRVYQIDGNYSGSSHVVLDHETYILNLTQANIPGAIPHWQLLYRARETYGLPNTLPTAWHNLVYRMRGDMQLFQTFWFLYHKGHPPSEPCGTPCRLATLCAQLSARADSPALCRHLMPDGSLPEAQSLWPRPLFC
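Human placenta-derived ASM enzyme was preincubated with compound for 10 minutes at room temperature, then given fluorogenic substrate HMU-PC0 (9 uM final) for 60 minutes at 37 °C; a pH 10 stop preceded fluorescence reading at Ex 386/Em 447 nm.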
TDP1 cell noCPT: qHTS for Inhibitors of human tyrosyl-DNA phosphodiesterase 1 (TDP1): qHTS in cells in absence of CPT. DT40 Tdp1-/- hTDP1 cells, no CPT, ATP luminescence, 48 h. Potency, µM (doses to about 46.2 µM), inactives show top-dose activity change, negative = growth inhibition, hits mostly inhibitors. hit rate 15% among 420,000; also: potency is read from the fitted curve at half-maximal effect; % is scaled to controls: 0 for no effect and ±100 for the full control effect; nearly all actives have a fitted effect of over 55% in size
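Seeded 400 DT40-hTDP1 cells/well (vehicle DMSO, no 20 nM CPT); pinned compounds; ≥48 hr at 37 °C; CellTiter-Glo luminescence as viability measure.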
An asterisk follows results filed as active; i = inactive; ? = inconclusive; · = no result shown. Hits are enriched below; roughly 19% of the tested compounds scored in any of these assays. Unless noted, calls follow the shape of the dose curve; as a rule, active = well fitted curve in the direction sought with a large enough effect; inconclusive = small, poorly fitted or top-dose-only effect, or another doubt; inactive = no such curve, though single readings can be large; an effect the other way counts as inactive or inconclusive.

SMILES	HepG2 viability	DT40 TDP1 CPT	IL1B secr inh	TGFb SMAD3 inh	S-ASM inh	TDP1 cell noCPT
CCn1nc(C)c2c(-c3ccccc3)cc(=O)n(C(C)C(=O)NCCc3ccc(OC)c(OC)c3)c21 (stereo unspecified)	-16%	?	·	-33%	·	?
Cc1nc(-n2nc(C)c(CCC(C)C)c2C)sc1C(=O)Nc1ccc(Cl)cc1	2%	?	·	-1%	·	?
Cc1cccc(C)c1Nc1c(-c2ccsc2)nc2ccccn12	-30%	7.3µM*	·	?	·	5.8µM*
CN(C)CCCN(C(=O)c1ccc(S(=O)(=O)N2CCCCCC2)cc1)c1nc2ccc(F)cc2s1	-32%	?	-105*	0%	-3%	?
COc1ccccc1CNC(=O)c1ccc(C)c(-n2cnc3cccnc32)c1	8%	?	·	-13%	·	?
NC(=O)CC(NC(=O)c1ccc(Br)cc1)c1ccc(N2CCN(c3ccc(F)cc3)CC2)c([N+](=O)[O-])c1 (stereo unspecified)	-33%	26µM*	-10	-22%	-2%	23µM*
Cc1ccc(OCCCCn2c(CO)nc3ccccc32)cc1	-8%	23µM*	-52*	-1%	-2%	?
O=C(COC(=O)c1ccc(Cl)nc1)Nc1cccnc1Cl	1%	10%	-9	-3%	0%	0%
CCN(CC)S(=O)(=O)c1ccc(N2CCN(C)CC2)c(NC(=O)CN2C(=O)NC3(CCCCC3)C2=O)c1	-3%	-7%	-16	-3%	-2%	-2%
CC(C)(C)c1ccc(C(O)c2ncc(-c3ccc4ccccc4c3)[nH]2)cc1 (stereo unspecified)	-92%	?	-6	?	·	18µM*
Cc1nnc(SCC(=O)NC(C)(C)C)n1NCc1cccc(Br)c1	-8%	7%	10	-1%	1%	-14%
CSc1nnc2c(n1)OC1(Nc3ccccc3-2)C(=O)Nc2ccccc21 (stereo unspecified)	-4%	?	10	-10%	-2%	16µM*
Cc1cc(N2CCC(C(N)=O)CC2)nc(-c2ccccc2)n1	7%	3%	-22	-2%	-1%	-21%
CCN(CC)CCNC(=O)C12CC3CC(CC(C3)C1)C2	2%	-1%	-2	12%	1%	2%
COc1ccc(N2CCN(C(=O)c3ccc(CS(=O)c4cccc(C)c4)o3)CC2)cc1 (stereo unspecified)	-10%	18µM*	-1	-17%	-2%	16µM*
O=C(O)CCCCCN1C(=O)/C(=C\c2ccncc2)SC1=S	0%	23µM*	-99*	3%	4%	23µM*
CCc1ccc(OCCNC(=O)c2ccccc2SCc2ccc(F)cc2)cc1	-6%	?	13	?	-9%	26µM*
CCOC(=O)C(C)Sc1ccc2nnc(-c3ccc(OCC)cc3)n2n1 (stereo unspecified)	0%	10µM*	·	6%	·	-89%
CN(C)c1ccc(/C=C/c2ccnc3cc(Cl)cc(Cl)c23)cc1	1%	?	·	6%	·	?
COC(CN(C)C(=O)C1CCCN(S(=O)(=O)c2ccc3c(c2)oc(=O)n3C)C1)OC (stereo unspecified)	5%	12%	2	-3%	0%	24%
O=c1oc2ccccc2c(Nc2cc3ccccc3cc2O)c1[N+](=O)[O-]	-17%	5.8µM*	55	?	-2%	5.8µM*
CCOc1ccc2nc(N3CCCC(C(=O)Nc4ccc(OC)cc4)C3)sc2c1 (stereo unspecified)	-3%	15µM*	·	-19%	·	12µM*
CCCCCCCCS(=O)C1CCS(=O)(=O)C1 (stereo unspecified)	-26%	-19%	5	0%	4%	?
O=C(NC1CCCCCC1)C1CCN(c2nc3ccccc3o2)CC1	-25%	?	18	-5%	1%	16µM*
Cn1cc(C(=O)NCc2ccccc2Cl)c(=O)c2cc(S(=O)(=O)N3CCCCCC3)ccc21	17%	?	·	-22%	·	?
SMILES	HepG2 viability	DT40 TDP1 CPT	IL1B secr inh	TGFb SMAD3 inh	S-ASM inh	TDP1 cell noCPT
COc1ccc(C2NC(=O)NC(C)=C2C(=O)OC2CCCC(C)C2)cc1 (stereo unspecified)	-26%	?	?	-1%	1%	?
Cc1ccc(C(=O)NC(=S)Nc2ccc(CN3CCOCC3)cc2)cc1	-18%	21µM*	-29	-1%	0%	?
CCOC(=O)CS(=O)(=O)c1ccc(O)cc1	32%	-1%	-92*	22%	5%	-1%
COc1ccc(CCN2CCCC(CN(C)Cc3cccc(OC)c3)C2)cc1 (stereo unspecified)	-34%	?	-15	2%	0%	?
CS(=O)(=O)c1ccc2nc(NC(=O)CN3C(=O)NC4(CCCC4)C3=O)sc2c1	3%	1%	0	-24%	7%	4%
COCCNC(=O)c1c(N)n(CCC2=CCCCC2)c2nc3ccccc3nc12	-94%	?	-72*	?	i	26µM*
CC(C)(C)c1ccc(C(=O)CS(=O)(=O)c2ccccc2)cc1	2%	?	-17	-11%	1%	16µM*
Cc1ccc(N2CC(C(=O)Nc3nnc(SCC(N)=O)s3)CC2=O)cc1C (stereo unspecified)	-14%	-17%	9	-31%	1%	7%
CC12CCC(=O)C=C1CCC1C2CCC2(C)C(c3csc(N)n3)CCC12 (stereo unspecified)	8%	5.8µM*	-82*	13µM*	-2%	5.8µM*
COc1cccc(OC)c1C(=O)OCC(=O)N(C)c1ccccc1	3%	?	0	5%	2%	?
COc1ccc2c(c1)CCCC21NC(=O)N(CC(=O)N2CC(C)OC(C)C2)C1=O (stereo unspecified)	2%	21%	35	-2%	-4%	6%
CCCCCCN1C[C@@H](O)[C@H](n2cc(-c3ccc(F)cc3)nn2)C[C@@H]1c1ccc(C)cc1	-24%	?	3	-3%	·	21µM*
c1ccc(COc2ccccc2CNC23CC4CC(CC(C4)C2)C3)cc1	10µM*	18µM*	-95*	?	-3%	15µM*
COc1ccc(N(CC(=O)Nc2cc(Cl)ccc2C)S(=O)(=O)c2c(C)noc2C)cc1	-30%	2.9µM*	32	11µM*	0%	3.7µM*
Cc1c(C(=O)OCC(=O)N(C)c2ccccc2)cccc1[N+](=O)[O-]	21%	2%	2	0%	8%	-25%
